# Experimental data taken from PubChem BioAssay AID624156 (Broad Institute, 2012).
# About 900 (2%) of roughly 46,000 compounds were called active. Not shown: some 1% with an inconclusive outcome. Cut-off read from the data, not from the text of the source: active = ROS induction above about 79% (passing the limit was not always enough); inconclusive = no clear call, values can overlap the other calls. The list comes from a sample in which actives are over-represented; it also holds similar structures and randomly drawn compounds.
# Test: ROS inducers in U2OS cancer cells, primary screen, cell-based, H2DCF-DA fluorescence (AID 624156);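 note: 0% = DMSO vehicle median and 100% = reference compound median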
# Conditions: at 10 µM, stronger effect = higher value
row,SMILES,ROS induction (% of piperlongumine)
1,O=C(Nc1ccc(-n2nncc2-c2ccccc2)cc1)c1ccc(S(=O)(=O)N2CCCCC2)cc1,51.9% (inactive)
2,CCC(=O)Nc1ccccc1C(=O)Nc1ccccc1,10.3% (inactive)
3,C[C@@H]1CN([C@@H](C)CO)C(=O)c2cccc(NC(=O)C3CC3)c2O[C@@H]1CN(C)Cc1ccccc1,-2.71% (inactive)
4,Cc1cccc(N2CCN(C(=O)CCn3c(=S)[nH]c4cc5c(cc4c3=O)OCO5)CC2)c1C,8.61% (inactive)
5,O=C(NC1CCCCCCC1)c1cccs1,-3.89% (inactive)
6,Cc1nc2ccccn2c1-c1ccnc(SCC(=O)c2ccc(Cl)cc2)n1,102% (active)
7,Cn1c(=O)c2c(nc(SCC(=O)Nc3ccccc3F)n2Cc2ccccc2)n(C)c1=O,11.1% (inactive)
8,Cc1noc(C)c1NC(=O)NCc1ccc2c(c1)OCO2,-1.2% (inactive)
9,COC(=O)C(CC#Cc1ccc2c(c1)[C@]1(C(=O)N2)[C@H](c2ccc(O)cc2)N2[C@H](c3ccccc3)[C@H](c3ccccc3)OC(=O)[C@H]2[C@@H]1C(=O)NC[C@H](O)c1ccccc1)C(=O)OC,16.4% (inactive)
10,CCOC(=O)c1c(C)n(C)c2ccccc12,-3.38% (inactive)
11,O=C(Nc1nccs1)C1CCCN(C(=O)c2cnn(-c3ccccc3)c2-n2cccc2)C1 (stereo unspecified),4.87% (inactive)
12,C[C@@H]1CN([C@H](C)CO)C(=O)Cc2cc(NC(=O)Cc3ccccc3)ccc2O[C@H]1CN(C)Cc1ccc(Oc2ccccc2)cc1,58.8% (inactive)
13,c1ccc(Cc2nc3c4c5c(sc4ncn3n2)CCCC5)cc1,20.6% (inactive)
14,C[C@@H]1CN([C@H](C)CO)C(=O)c2cccc(NS(=O)(=O)c3ccc(Cl)cc3)c2O[C@@H]1CN(C)Cc1ccc(Oc2ccccc2)cc1,16.8% (inactive)
15,CC(C)c1ccc(N2C(=O)CSCC2(C(=O)NC2CCCCC2)c2ccc(Cl)cc2)cc1 (stereo unspecified),-3.88% (inactive)
16,Cc1cc(C(=O)Nc2cccc3c2O[C@@H](CN(C)Cc2ccc(C(=O)Nc4ccccc4N)cc2)[C@H](C)CN([C@@H](C)CO)C3=O)n(C)n1,29% (inactive)
17,CCn1c(SCC(=O)c2ccc(OC)cc2)nnc1-c1ccccc1F,-17.9% (inactive)
18,C=C1C(=O)O[C@@H]2[C@H]3C(CO)=CC(=O)C3=C(C)C[C@H](OC(=O)Cc3ccc(O)cc3)[C@@H]12,205% (active)
19,COCCCNC(=O)[C@@]1(Cc2ccccc2)COC(c2ccc(OCCCO)cc2)=N1,11.7% (inactive)
20,Cc1ccc(S(=O)(=O)N(C)C[C@@H]2Oc3ccc(NC(=O)Cn4cnnn4)cc3CC(=O)N([C@H](C)CO)C[C@H]2C)cc1,101% (active)
21,COC(=O)[C@]1(Cc2ccccc2CN=[N+]=[N-])N=C(c2ccc(OCCCO)cc2)O[C@@H]1c1ccccc1CN=[N+]=[N-],86.1% (active)
